Source: PubChem (Broad Institute)
This is a sample that favours compounds with a hit; in the whole collection about 2.7% have one here.
MITF TRPM1 HTS = activators of MITF-driven TRPM1 promoter activity in SK-MEL-5 cells; SK-MEL-5 TRPM1-promoter luciferase, 24 h; % of positive control, neutral wells = 0; activation, % at 12.5 µM; 0.75% of 300,000 active;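 active = mean activation of at least 80% with every replicate also reaching 80%; inconclusive = mean reaches 80% but some replicate falls short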
HIV Env fusion = HIV envelope-mediated fusion inhibition. AID 651610. inhibition, % at 12.3 µM. HeLa-JRFL Env/CEM21 cell fusion, luciferase. 1.1% of 360,000 active;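 active = mean replicate inhibition score of at least 50 and every replicate individually at or above 50; inconclusive = only one of the two criteria met; inactive = mean below 50 and not all replicates reaching 50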
Wnt bcat act = activators of Wnt/beta-catenin signaling. Wnt/beta-catenin reporter cell assay, activator, plate reader. 1.2% of 300,000 active. activation, % at 9.35 µM; in the data active = activation above about 30%, passing the limit was not always enough; inconclusive = no clear call, values can overlap the other calls
CFTR F508del cor = correctors of CFTR F508del function in bronchial epithelial cells; CFBE cells, YFP halide quenching; stimulated with forskolin plus potentiator P3; % fluorescence drop versus neutral controls; activity (quench increase), % at 7.58 µM; 0.36% of 350,000 active; AID 720511;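 active = mean added fluorescence quench of at least 8% versus neutral control, with both replicates also reaching 8%; inconclusive = only one of the mean or replicate conditions met; inactive = mean below 8% and not both replicates reaching 8%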;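 note: cells transiently co-express mutant CFTR-F508del with the halide-sensitive YFP; corrector assay measuring rescue of mutant channel to the surface after 24 h compound exposure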
GSIS activator = primary screen for activators of insulin secretion dependent on glucose, INS-1E cells, GLuc reporter luminescence | AID 743287 | INS-1E GLuc reporter insulin secretion, 2-3 h | activation, % at 16.6 µM | 0.61% of 370,000 active;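 active = lowest replicate activation of at least 40%, so every replicate reaches that level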
Large screens that a line does not name were inactive; ! = not active in a repeat; [ ] = remark or other dose.

CC1CCN(C(=O)CSc2nc(=O)n3cc(Cl)ccc3n2)CC1	GSIS activator 78
C[C@H]1CCCCO[C@H](CN(C)C(=O)Cc2ccccc2)[C@@H](C)CN([C@@H](C)CO)C(=O)c2cc(N(C)C)ccc2O1	CFTR F508del cor 11 (no result: MITF TRPM1 HTS, Wnt bcat act)
COc1ccc(S(=O)(=O)/N=C2\C=C(Nc3ccc(O)cc3)C(=O)c3ccccc32)cc1	HIV Env fusion 75
C[C@@H]1CN([C@H](C)CO)C(=O)c2cc(C#CC(C)(C)O)cnc2O[C@@H]1CN(C)C(=O)C1CCOCC1	none (no result: MITF TRPM1 HTS, Wnt bcat act)
O=C(/C=C/c1ccccc1)Nc1cccc(C(=O)O)c1	HIV Env fusion 78
CCC(=O)Nc1nnc(/C=C/c2ccc(OC)cc2)s1	Wnt bcat act 34 (no result: MITF TRPM1 HTS)
COCC(=O)N1C[C@@H]2[C@H](c3ccccc31)[C@H](CO)N2Cc1ccc(OC)cc1	CFTR F508del cor 10.3 (no result: MITF TRPM1 HTS, HIV Env fusion, Wnt bcat act)
C[C@H](CO)N1C[C@H](C)[C@H](CN(C)C(=O)Nc2ccc(F)cc2)OCCCC[C@H](C)Oc2ccc(NS(=O)(=O)c3ccc(F)cc3)cc2C1=O	none (no result: MITF TRPM1 HTS, Wnt bcat act)
CCOC(=O)c1c(C)oc2c1c1c(c3ccccc32)OCN(Cc2cccnc2)C1	none (no result: HIV Env fusion, Wnt bcat act, CFTR F508del cor, GSIS activator)
CCCCN1C(=O)/C(=C2\SC(N3CCCCC3)=NC2=O)c2ccccc21	MITF TRPM1 HTS 107 (no result: CFTR F508del cor, GSIS activator)
O=C(Cc1ccccn1)NCC[C@@H]1CC[C@H](NS(=O)(=O)c2ccc(F)cc2)[C@@H](CO)O1	none (no result: MITF TRPM1 HTS, Wnt bcat act)
Cc1ccc(S(=O)(=O)Nc2ccc3c(c2)CC(=O)N([C@H](C)CO)C[C@H](C)[C@@H](CN(C)Cc2ccc(Oc4ccccc4)cc2)O3)cc1	none (no result: MITF TRPM1 HTS, Wnt bcat act)
O=C(C[C@H]1C=C[C@H](NS(=O)(=O)c2ccccc2)[C@@H](CO)O1)NCc1ccccc1F	none (no result: MITF TRPM1 HTS, Wnt bcat act)
C[C@@H]1CN([C@H](C)CO)C(=O)c2cc(NC(=O)Cc3ccccc3)ccc2O[C@H]1CN(C)S(=O)(=O)c1ccc(F)cc1	none (no result: MITF TRPM1 HTS, HIV Env fusion, Wnt bcat act)
O=C(NC1CCCC1)c1cc(-c2ccc(Cl)cc2)on1	MITF TRPM1 HTS 132, Wnt bcat act 30
COc1ccc(S(=O)(=O)N[C@H]2CC[C@@H](CC(=O)O)O[C@H]2CO)cc1	none (no result: MITF TRPM1 HTS, Wnt bcat act)
CCOC(=O)c1nn(-c2ccc(F)cc2)cc1O	MITF TRPM1 HTS 92 (no result: GSIS activator)
C[C@H]1CCCCO[C@H](CN(C)C(=O)Nc2ccc(C(F)(F)F)cc2)[C@@H](C)CN([C@@H](C)CO)C(=O)c2cc(NS(=O)(=O)c3ccccc3)ccc2O1	HIV Env fusion 78.4[16.7 µM] (no result: MITF TRPM1 HTS, Wnt bcat act)
S=C(Nc1ccc(Br)cc1Cl)N1CCCC1	MITF TRPM1 HTS 84
COc1ccccc1NC(=O)CSc1n[nH]c(Cc2ccccc2)n1	GSIS activator 43
CCOC(=O)c1ccc2nc(NC(=O)c3ccco3)sc2c1	Wnt bcat act 74 (no result: CFTR F508del cor, GSIS activator)
CO[C@H]1CN(C)C(=O)c2cc(NC(C)=O)ccc2OC[C@@H](C)N(CCC(F)(F)F)C[C@H]1C	none (no result: MITF TRPM1 HTS, Wnt bcat act)
CC(=Nc1ccc(C)c(C)c1)C1=C(O)CSC1=O	MITF TRPM1 HTS 132 (no result: HIV Env fusion, Wnt bcat act, CFTR F508del cor, GSIS activator)
Cc1ccc(S(=O)(=O)Nc2ccc3c(c2)CC(=O)N([C@@H](C)CO)C[C@@H](C)[C@H](CN(C)Cc2ccc(Oc4ccccc4)cc2)O3)cc1	HIV Env fusion 73[16.7 µM] (no result: MITF TRPM1 HTS, Wnt bcat act)
Cc1cc(=O)oc2cc(OCC(=O)Nc3cccc(S(=O)(=O)N(C)C)c3)ccc12	none (no result: CFTR F508del cor)
COc1ccc(OCCN2C(=O)c3cccc(N)c3C2=O)cc1	MITF TRPM1 HTS 87.7
COc1ccc(-c2nnc(SCc3nnc(-c4ccc(Cl)cc4)o3)n2-c2ccccc2)cc1	HIV Env fusion 65 (no result: MITF TRPM1 HTS, Wnt bcat act, CFTR F508del cor)
COc1ccc(/C=C2\CCCC3C2=NN(C(=O)c2ccco2)C3c2ccc(OC)c(OC)c2)cc1OC (stereo unspecified)	none (no result: HIV Env fusion, CFTR F508del cor, GSIS activator)
COc1ccccc1N=C(C)C1=C(O)CSC1=O	none (no result: HIV Env fusion, CFTR F508del cor, GSIS activator)
CO[C@H]1CN(C)C(=O)c2ccc(NS(=O)(=O)c3ccccc3Cl)cc2OC[C@@H](C)NC[C@H]1C	none (no result: MITF TRPM1 HTS, Wnt bcat act)
COc1ccccc1CN(C)C(=O)C1COc2ccccc2O1 (stereo unspecified)	Wnt bcat act 39 (no result: MITF TRPM1 HTS, CFTR F508del cor, GSIS activator)
